Mdm2-MdmX inh = inhibitors of human Mdm2/MdmX interaction; SaOS-2 split-luciferase Mdm2/MdmX complementation, luminescence; inhibition, % at 8 µM; 330,000 compounds, 3% hits; AID 485346;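 active = inhibition of at least 50% at 8 µM in the primary screen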
Target sequence (O15151 whole entry, looked up): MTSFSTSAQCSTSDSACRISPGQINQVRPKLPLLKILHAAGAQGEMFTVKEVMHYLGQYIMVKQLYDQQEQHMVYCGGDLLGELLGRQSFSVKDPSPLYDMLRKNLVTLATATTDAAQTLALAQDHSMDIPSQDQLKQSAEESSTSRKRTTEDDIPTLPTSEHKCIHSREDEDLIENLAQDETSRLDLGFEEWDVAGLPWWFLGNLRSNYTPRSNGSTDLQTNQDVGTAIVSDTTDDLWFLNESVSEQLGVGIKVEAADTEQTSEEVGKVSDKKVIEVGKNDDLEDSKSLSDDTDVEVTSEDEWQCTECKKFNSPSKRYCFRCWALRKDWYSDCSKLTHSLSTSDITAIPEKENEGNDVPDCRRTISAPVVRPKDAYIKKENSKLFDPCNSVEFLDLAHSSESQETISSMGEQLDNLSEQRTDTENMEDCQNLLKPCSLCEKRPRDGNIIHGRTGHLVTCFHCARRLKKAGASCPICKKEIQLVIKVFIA
Target sequence (Q00987 whole entry, looked up): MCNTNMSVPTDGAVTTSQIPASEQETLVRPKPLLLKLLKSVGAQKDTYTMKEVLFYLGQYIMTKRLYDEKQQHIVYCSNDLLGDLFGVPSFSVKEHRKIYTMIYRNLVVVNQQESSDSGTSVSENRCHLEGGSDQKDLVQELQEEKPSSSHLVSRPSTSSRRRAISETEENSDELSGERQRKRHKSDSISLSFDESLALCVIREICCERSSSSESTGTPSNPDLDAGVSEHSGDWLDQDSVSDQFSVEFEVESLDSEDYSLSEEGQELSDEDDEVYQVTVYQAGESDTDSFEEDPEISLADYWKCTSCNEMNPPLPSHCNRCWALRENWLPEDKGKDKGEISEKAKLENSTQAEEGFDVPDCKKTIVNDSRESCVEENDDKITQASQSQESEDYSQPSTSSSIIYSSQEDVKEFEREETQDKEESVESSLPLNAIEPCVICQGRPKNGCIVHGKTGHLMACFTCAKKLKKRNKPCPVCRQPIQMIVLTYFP
tim23-1 inh = inhibits growth of tim23-1 mutant yeast; 330,000 compounds, 1.3% hits; S. cerevisiae tim23-1 growth, BacTiter-Glo luminescence, 24 h; inhibition, % at 20 µM; AID 463212;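 active = growth inhibition of the mutant yeast at or above 50%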;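 note: temperature-sensitive mutant grown at 25 °C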
tim10-1 inh = growth inhibitors of tim10-1 mutant yeast; 330,000 compounds, 2.2% hits; AID 463190; inhibition, % at 20 µM; S. cerevisiae tim10-1 ts strain growth, BacTiter-Glo, 24 h;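 active = inhibition of at least 40%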;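 note: mutant grown at 25 °C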
TIM10 inh = TIM10 yeast growth inhibition; S. cerevisiae TIM10 strain growth, BacTiter-Glo luminescence, 24 h; inhibition, % at 10 µM; 330,000 compounds, 1.4% hits;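 active = inhibition of 40% or more at the single tested concentration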;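 note: wild-type TIM10 isogenic control strain grown at permissive 25 °C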
MPTP block = permeability transition pore inhibition; 360,000 compounds, 1.4% hits; isolated mouse mitochondria, Ca2+ swelling absorbance, 30 min; inhibition, % at 10 µM;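 active = inhibition of 50% or more, scaled per plate between neutral and stimulator controls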
Mdm2-MdmX conf = confirmation of human Mdm2/MdmX interaction inhibitors; shares compounds with Mdm2-MdmX inh; Mdm2-MdmX binding, luminescent assay; inhibition, % at 8 µM; 10,000 compounds, 55% hits; in the data active = inhibition above about 40%
Full FLuc ctr = counter-screen for Mdm2/MdmX inhibitors: full-length luciferase | 6,200 compounds, 77% hits | SaOS-2 full-length luciferase counterscreen, luminescence | inhibition, % at 8 µM | shares compounds with Mdm2-MdmX inh;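 active = mean inhibition at 8 µM reaching about 37%, which flags the compound as non-specific, limit read from the data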;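 note: p53-null SaOS-2 cells with luciferase driven by a doxycycline-inducible promoter; compound on cells about two nights before reading with doxycycline added after day one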
Numbers stand for hits; i = inactive; nt = no result given. Rows were chosen to be rich in hits. Some 6.3% of all compounds tested hit in one or more screens of this group.

SMILES	Mdm2-MdmX inh	tim23-1 inh	tim10-1 inh	TIM10 inh	MPTP block	Mdm2-MdmX conf	Full FLuc ctr
Cc1ccc2nc(C(F)(F)F)c(C#N)c(N)c2c1	85.0	i	i	i	i	67.2	i
COc1ccc(/C=C/c2nc3ccccc3c(=O)n2-c2cccc(C(=O)O)c2)cc1	i	i	i	i	i	nt	nt
CC(=O)/C(C#N)=C1\NC(=O)C(Cc2cc(Cl)ccc2Cl)S1 (centres undefined)	96	i	i	i	i	83	i
O=C(Nc1ccc(Cl)c(S(=O)(=O)N2CCOCC2)c1)c1ccc(OCC2CCCO2)cc1 (centres undefined)	75	i	i	i	i	65	60
COCCN1Cc2cccc(C(=O)Nc3cccc(-c4nc5ccccc5[nH]4)c3)c2C1=O	55	i	i	i	i	51	90
C#CCOCCOCCOCCNc1nc(N2CCN(C(=O)CCCCCCCCCCNC(=O)Cn3cc(C[C@@H](C)O)nn3)CC2)nc(N2CCN(C(=O)CCCCCCCCCCNC(=O)[C@@H]([C@H](C)O)n3cc(C)nn3)CC2)n1	54	i	i	i	i	i	nt
COc1cccc(-c2cc(=O)c3cc(NC(=O)c4ccccc4)ccc3[nH]2)c1	59	i	i	i	i	58	42
CCCCN=C1SC(C(=O)Nc2sc3c(c2C(=O)OC)CCC3)C(N)=C1C(=O)N1CCOCC1 (centres undefined)	65.9	i	i	i	i	i	nt
O=C(N/N=C/c1cccc(C(F)(F)F)c1)C1CCN(c2ncc(C(F)(F)F)cc2Cl)CC1	64	i	i	i	i	i	nt
Cc1cc(NC(=O)CSc2nnc3c(C)cc4c(C)ccc(C)c4n23)no1	66	i	i	i	i	63	58
Cn1cccc1CN1CCC[C@]2(N[C@H](c3ccccc3)[C@@H]3C(=O)N(Cc4ccccc4)C(=O)[C@@H]32)C1=O	nt	nt	nt	nt	i	nt	nt
COc1cc(-c2coc3c(C(=O)NCc4ccccc4)cccc23)ccc1O	nt	nt	nt	nt	i	nt	nt
C/C(=N\NC(=O)c1ccccc1O)C1CC1	52.4	i	i	i	i	i	nt
COc1cccc(-c2cc(=O)c3cc(NC(=O)c4ccc(Cl)cc4)ccc3[nH]2)c1	i	i	i	i	i	nt	nt
Cc1cc2oc(C(=O)NCc3ccc4c(c3)OCO4)c(C)c2cc1C	i	i	i	i	i	nt	nt
CCCCN(CC)C(=O)c1cc2c(=O)[nH]c3ccc(C)cc3c2s1	i	i	i	i	i	nt	nt
Nc1nc(N)nc(-c2ccccc2O)n1	i	i	i	i	i	nt	nt
O=[N+]([O-])c1ccc(-c2ccc(/C=N/Nc3nc(N4CCCC4)nc(N4CCCC4)n3)o2)cc1	93	i	i	i	i	67	49
Cc1ccc(Cn2ccc(NC(=O)c3cc(-c4cccc(Cl)c4)on3)n2)cc1	54.8	i	i	i	i	i	nt
O=C(O)C(c1ccccc1)C1CCCCC1O (centres undefined)	nt	nt	nt	nt	i	nt	nt
CCOC(=O)[C@]12CCCC=C1N(Cc1cccc3ccccc13)C(=O)[C@H](CC(=O)NCc1ccc(OC)c(OC)c1)C2	nt	nt	nt	nt	i	nt	nt
CCOc1ccc(/C=C/c2c([N+](=O)[O-])c(=O)n(C)c(=O)n2C)cc1	i	i	i	i	i	nt	nt
CCOc1ccc(Nc2oc(-c3cccc(Cl)c3)nc2C#N)cc1	51	i	i	i	i	i	nt
COc1ccc(N=Nc2ccc(O)c3ncccc23)cc1	76.8	i	i	i	i	83.9	i
CCOC(=O)c1c(C)n(-c2ccc(C)cc2)c2ccc(OCC(O)CNCCCO)cc12 (centres undefined)	89	i	i	i	i	i	nt
SMILES	Mdm2-MdmX inh	tim23-1 inh	tim10-1 inh	TIM10 inh	MPTP block	Mdm2-MdmX conf	Full FLuc ctr
CC(=O)Nc1ccc(NC(=O)CNC(=O)c2sc3ccccc3c2Cl)cc1	i	i	i	i	i	nt	nt
COc1ccc(C(=O)NC(=S)Nc2cccc(S(=O)(=O)N3CCOCC3)c2)cc1	i	i	i	i	i	nt	nt
COc1ccc(C(=O)N(c2c(C)cccc2C)C(COC(C)=O)COC(C)=O)cc1	nt	nt	nt	nt	i	nt	nt
Cc1ccc(C(=O)c2cc([N+](=O)[O-])ccc2N2CCOCC2)c(C)c1	67	i	i	i	i	58	97
COc1ccc(N2CCN(C(=O)c3cccc(S(=O)(=O)N4CCc5ccccc54)c3)CC2)cc1	i	i	i	i	i	nt	nt
CCCCNc1c(-c2ccc(OC)c(Sc3ccc(OC)cc3)c2)nc2cnccn12	i	i	i	i	i	nt	nt
C(=C\c1nnc2c3ccccc3ncn12)/c1ccccc1	nt	nt	nt	nt	i	nt	nt
O=C(CSc1nc2ccccc2n1CC(=O)NCc1ccccc1)NCc1ccco1	i	i	i	i	i	nt	nt
COc1ccc(Cl)cc1NC(=O)CN(C)CC(=O)Nc1ccccc1N1CCOCC1	58	i	i	i	i	55	65
Cc1cc(C(=O)COC(=O)c2ccco2)c(C)n1Cc1ccco1	63	i	i	i	i	82	98
CC(C)(C)c1ccc(CC(=O)N2CCC2(C)C(=O)NCc2ccc3c(c2)OCO3)cc1 (centres undefined)	nt	nt	nt	nt	i	nt	nt
N/C(=N\c1nc2ccccc2o1)NC(=O)c1cccc(Cl)c1	51	i	i	i	i	i	nt
COc1cc(-c2nnc(SCC(=O)N(Cc3ccccc3)C(C)(C)C)o2)cc(OC)c1OC	51	i	i	i	i	42	91
CN(C(=O)c1cccc(NC(=O)Cc2cccc(NC(=O)C3CCN(C(=O)CCc4ccccc4)CC3)c2)c1)C1CC1	nt	nt	nt	nt	i	nt	nt
Cc1ccc(S(=O)(=O)N(C)C)cc1NC(=S)Nc1cccc2ccccc12	i	i	i	i	i	nt	nt
COc1ccc(-c2cc(C)no2)cc1S(=O)(=O)N(C)c1cccc(C)c1	i	i	i	i	i	nt	nt
O=C(Cn1cc(C(=O)C(=O)N2CCOCC2)c2ccccc21)Nc1cccc(C(F)(F)F)c1	nt	nt	nt	nt	i	nt	nt
C[C@@H](C(=O)Nc1ccc2c(c1)OCCO2)n1c(=O)[nH]c2ccccc2c1=O	62	i	i	i	i	81	76
COc1ccccc1NC(=O)c1cc2c(CO)cnc(C)c2oc1=Nc1cccc(C(N)=O)c1	79	i	i	i	i	41	90
COc1ccc(C=C2c3ccccc3C(=O)c3ccccc32)c(OC)c1	66	i	i	i	i	57	97
C=C1C[C@@H]2C[C@@H]2CN(S(=O)(=O)c2ccc(C)cc2)[C@@H]1COCc1ccccc1	nt	nt	nt	nt	i	nt	nt
O=C(C[C@H]1C[C@@H]2c3cc(NC(=O)Nc4ccccc4F)ccc3O[C@@H]2[C@H](CO)O1)NCc1ccccn1	nt	nt	nt	nt	i	nt	nt
CN=c1scc(-c2ccccc2Br)n1/N=C/c1ccc[nH]1	60	i	i	i	nt	69	143
